From PubChem BioAssay AID1159580 (chemical genetic matrix, 2015)
About 2,000 (36%) of roughly 5,500 compounds were called active. Roughly 18% stayed inconclusive and do not appear here. Cut-off read from the data, not from the text of the source: active = normalized growth mostly below about 0.91 (no sharp cut-off); inconclusive = no clear call, values can overlap the other calls; inactive = mostly above about 0.92. The list shows a part of the results.

Test: chemical genetic growth profiling, strain panel (AID 1159580);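 note: tested at 20 µM; growth read once vehicle control cultures reached saturation at 30 °C; 1 = growth at the plate median or of vehicle wells; lower values mean less growth of the strain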
Conditions: growth OD

Measured: normalized growth

CCOC([O-])=Nc1c[n+](N2CCOCC2)no1
inactive: S. cerevisiae deletion strains, locus YJR075W, strain HOC1, stronger effect = lower value 1.01 | S. cerevisiae deletion strains, locus YKL009W, strain mrt4, stronger effect = lower value 1.05 | S. cerevisiae deletion strains, locus YKL068W, stronger effect = lower value 0.993 | S. cerevisiae deletion strains, locus YKL085W, strain MDH1 (second series), stronger effect = lower value 1.04 | S. cerevisiae deletion strains, locus YKL085W, strain MDH1, stronger effect = lower value 1.04 | S. cerevisiae deletion strains, locus YKL160W, strain elf1, stronger effect = lower value 0.984 | S. cerevisiae deletion strains, locus YKL190W, strain CNB1, stronger effect = lower value 1.01 | S. cerevisiae deletion strains, locus YKR001C, strain vps1, stronger effect = lower value 0.976 | S. cerevisiae deletion strains, locus YKR026C, strain gcn3, stronger effect = lower value 0.994 | S. cerevisiae deletion strains, locus YKR091W, strain srl3, stronger effect = lower value 0.995 | S. cerevisiae deletion strains, locus YLL001W, strain dnm1, stronger effect = lower value 0.988 | S. cerevisiae deletion strains, locus YLL026W, stronger effect = lower value 0.993 | S. cerevisiae deletion strains, locus YLL041C, strain sdh2, stronger effect = lower value 0.988 | S. cerevisiae deletion strains, locus YLR027C, strain aat2, stronger effect = lower value 0.997 | S. cerevisiae deletion strains, locus YLR039C, strain RIC1, stronger effect = lower value 1.02 | S. cerevisiae deletion strains, locus YLR058C, strain SHM2, stronger effect = lower value 1.01 | S. cerevisiae deletion strains, locus YLR102C, strain apc9, stronger effect = lower value 0.999 | S. cerevisiae deletion strains, locus YLR113W, strain HOG1, stronger effect = lower value 1.01 | S. cerevisiae deletion strains, locus YLR221C, strain rsa3, stronger effect = lower value 0.985 | S. cerevisiae deletion strains, locus YLR258W, strain gsy2, stronger effect = lower value 0.999 | S. cerevisiae deletion strains, locus YLR262C, strain YPT6 (second series), stronger effect = lower value 1.01 | S. cerevisiae deletion strains, locus YLR262C, strain YPT6, stronger effect = lower value 1.05 | S. cerevisiae deletion strains, locus YLR268W, strain sec22, stronger effect = lower value 0.964 | S. cerevisiae deletion strains, locus YLR320W, strain mms22, stronger effect = lower value 0.987 | S. cerevisiae deletion strains, locus YLR330W, strain CHS5, stronger effect = lower value 1.01 | S. cerevisiae deletion strains, locus YLR342W, strain FKS1 (second series), stronger effect = lower value 1.02 | S. cerevisiae deletion strains, locus YLR342W, strain FKS1, stronger effect = lower value 1 | S. cerevisiae deletion strains, locus YLR357W, strain rsc2, stronger effect = lower value 0.984 | S. cerevisiae deletion strains, locus YLR370C, strain arc18, stronger effect = lower value 0.982 | S. cerevisiae deletion strains, locus YLR371W, strain rom2, stronger effect = lower value 0.994 | S. cerevisiae deletion strains, locus YLR384C, strain iki3, stronger effect = lower value 0.994 | S. cerevisiae deletion strains, locus YLR418C, strain cdc73, stronger effect = lower value 0.993 | S. cerevisiae deletion strains, locus YML016C, strain PPZ1, stronger effect = lower value 1.02 | S. cerevisiae deletion strains, locus YML032C, strain rad52, stronger effect = lower value 0.984 | S. cerevisiae deletion strains, locus YML120C, strain ndi1, stronger effect = lower value 0.994 | S. cerevisiae deletion strains, locus YML124C, strain tub3, stronger effect = lower value 1 | S. cerevisiae deletion strains, locus YMR058W, strain fet3, stronger effect = lower value 0.995 | S. cerevisiae deletion strains, locus YMR078C, strain ctf18, stronger effect = lower value 0.996 | S. cerevisiae deletion strains, locus YMR125W, strain sto1, stronger effect = lower value 1.01 | S. cerevisiae deletion strains, locus YMR129W, stronger effect = lower value 0.994 | S. cerevisiae deletion strains, locus YMR205C, strain PFK2, stronger effect = lower value 0.995 | S. cerevisiae deletion strains, locus YMR223W, strain ubp8, stronger effect = lower value 0.998 | S. cerevisiae deletion strains, locus YMR231W, strain pep5, stronger effect = lower value 0.994 | S. cerevisiae deletion strains, locus YMR263W, strain SAP30, stronger effect = lower value 1.02 | S. cerevisiae deletion strains, locus YMR307W, strain GAS1, stronger effect = lower value 1.04 | S. cerevisiae deletion strains, locus YNL067W, strain RPL9B, stronger effect = lower value 1 | S. cerevisiae deletion strains, locus YNL071W, strain lat1, stronger effect = lower value 1 | S. cerevisiae deletion strains, locus YNL128W, strain TEP1, stronger effect = lower value 1.01 | S. cerevisiae deletion strains, locus YNL153C, strain GIM3, stronger effect = lower value 1 | S. cerevisiae deletion strains, locus YNL183C, strain NPR1, stronger effect = lower value 0.999 | S. cerevisiae deletion strains, locus YNL209W, strain ssb2, stronger effect = lower value 0.993 | S. cerevisiae deletion strains, locus YNL233W, strain BNI4, stronger effect = lower value 1.02 | S. cerevisiae deletion strains, locus YNL248C, strain rpa49, stronger effect = lower value 0.992 | S. cerevisiae deletion strains, locus YNL250W, strain rad50, stronger effect = lower value 0.982 | S. cerevisiae deletion strains, locus YNL271C, strain bni1, stronger effect = lower value 0.981 | S. cerevisiae deletion strains, locus YNL298W, strain CLA4, stronger effect = lower value 0.982 | S. cerevisiae deletion strains, locus YNL307C, strain MCK1, stronger effect = lower value 1.01 | S. cerevisiae deletion strains, locus YNL322C, strain KRE1 (second series), stronger effect = lower value 0.99 | S. cerevisiae deletion strains, locus YNL322C, strain KRE1, stronger effect = lower value 1.01 | S. cerevisiae deletion strains, locus YNR049C, strain mso1, stronger effect = lower value 0.988 | S. cerevisiae deletion strains, locus YNR052C, strain pop2, stronger effect = lower value 0.989 | S. cerevisiae deletion strains, locus YOL006C, strain TOP1, stronger effect = lower value 1.03 | S. cerevisiae deletion strains, locus YOL012C, strain htz1 0.747 | S. cerevisiae deletion strains, locus YOL147C, strain pex11, stronger effect = lower value 0.978 | S. cerevisiae deletion strains, locus YOR001W, strain rrp6, stronger effect = lower value 1.01 | S. cerevisiae deletion strains, locus YOR061W, strain CKA2, stronger effect = lower value 1.02 | S. cerevisiae deletion strains, locus YOR069W, strain VPS5, stronger effect = lower value 1.01 | S. cerevisiae deletion strains, locus YOR070C, strain gyp1, stronger effect = lower value 0.994 | S. cerevisiae deletion strains, locus YOR080W, strain dia2, stronger effect = lower value 0.997 | S. cerevisiae deletion strains, locus YOR083W, strain WHI5, stronger effect = lower value 0.988 | S. cerevisiae deletion strains, locus YOR106W, strain vam3, stronger effect = lower value 1.01 | S. cerevisiae deletion strains, locus YOR136W, strain idh2, stronger effect = lower value 0.993 | S. cerevisiae deletion strains, locus YOR144C, strain elg1, stronger effect = lower value 0.991 | S. cerevisiae deletion strains, locus YOR184W, strain ser1, stronger effect = lower value 1 | S. cerevisiae deletion strains, locus YOR231W, strain MKK1, stronger effect = lower value 1.01 | S. cerevisiae deletion strains, locus YOR265W, strain rbl2, stronger effect = lower value 0.991 | S. cerevisiae deletion strains, locus YOR270C, strain vph1, stronger effect = lower value 1.04 | S. cerevisiae deletion strains, locus YOR290C, strain snf2, stronger effect = lower value 0.992 | S. cerevisiae deletion strains, locus YOR316C, strain cot1, stronger effect = lower value 0.998 | S. cerevisiae deletion strains, locus YPL051W, strain arl3, stronger effect = lower value 0.995 | S. cerevisiae deletion strains, locus YPL055C, strain LGE1, stronger effect = lower value 1.04 | S. cerevisiae deletion strains, locus YPL078C, strain atp4, stronger effect = lower value 1 | S. cerevisiae deletion strains, locus YPL106C, strain sse1, stronger effect = lower value 0.963 | S. cerevisiae deletion strains, locus YPL240C, strain hsp82, stronger effect = lower value 0.981 | S. cerevisiae deletion strains, locus YPL241C, strain CIN2, stronger effect = lower value 1.01 | S. cerevisiae deletion strains, locus YPL256C, strain CLN2, stronger effect = lower value 1.04 | S. cerevisiae deletion strains, locus YPR119W, strain clb2, stronger effect = lower value 0.994 | S. cerevisiae deletion strains, locus YPR141C, strain kar3, stronger effect = lower value 0.983 | S. cerevisiae deletion strains, locus YPR163C, strain tif3, stronger effect = lower value 0.984 | S. cerevisiae deletion strains, locus YPR167C, strain met16, stronger effect = lower value 1 | S. cerevisiae deletion strains, strain wtn01, stronger effect = lower value 0.98 | S. cerevisiae strains, strain wild type, stronger effect = lower value 1.02
